Holding throughout (experiment): qHTS assay to identify novel small-molecules to repurpose for Merkel cell carcinoma treatment (AID 1296009); note: nearly all actives have a fitted effect of over 60% in size
For test [1], the system named is HEK293T. The note with it: MCC and control cell lines, CellTiter-Glo viability, 72 h; at 44.8 µM (top of the series). The essentials:
(§1)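 Dose-response viability screen; 72 hr exposure at 37 degree celsius; CellTiter-Glo added, 10 min room temperature, luminescence read; RLUs scaled between no-cell and DMSO wells.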

For test [2], the system named is MCC-13. The settings on record: MCC and control cell lines, CellTiter-Glo viability, 72 h; series mostly up to 46 µM. The essentials:
as §1

In test [3] the test system is MCC-26. The settings on record: MCC and control cell lines, CellTiter-Glo viability, 72 h; series mostly up to 46 µM. The essentials:
as §1

For test [4], the system named is MKL-1. The settings on record: MCC and control cell lines, CellTiter-Glo viability, 72 h; series mostly up to 46 µM. The essentials: as §1
Test [5] concerns MKL-2. The note with it: MCC and control cell lines, CellTiter-Glo viability, 72 h; series mostly up to 46 µM. The essentials:
as §1

Records with an inconclusive call do not appear. Calls of active or inactive are those of the source. Calls come from the whole dose curve; as a rule, active = well fitted inhibition curve with a large enough effect; inconclusive = small, poorly fitted or top-dose-only effect; inactive = flat fitted curve, though single readings scatter.

As to `O=C(OCc1ccccc1)c1ccc(O)cc1`, the result in test [1] was inactive.
`O=C(O)CCC(=O)c1ccc(-c2ccccc2)cc1`: the call in test [2], in test [3], in test [4] and in test [5] was inactive.
